From PubChem BioAssay (NCI)
The panel holds about 83,000 compounds, 20% with a hit somewhere; the sample as a whole holds those more often.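 Method: cells in 96-well plates; compound added at one concentration; 48 h incubation; percent growth measured; values under 10 scored active.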 Activity calls are given as the source filed them.

Assays:
Experiment in all cases: NCI-60 one-dose screen, 48 h (100 = growth as untreated, 0 = no growth, -100 = all killed)
HT29 colon = settings: 10 µM unless noted
SNB-75 CNS = settings: 10 µM unless noted
SNB-19 CNS = settings: 10 µM unless noted
U251 CNS = settings: 10 µM unless noted
PC-3 prostate = settings: 10 µM unless noted
SK-MEL-5 melanoma = settings: 10 µM unless noted
UACC-62 melanoma = settings: 10 µM unless noted
LOX IMVI melanoma = settings: 10 µM unless noted
SK-MEL-28 melanoma = settings: 10 µM
SK-MEL-2 melanoma = settings: 10 µM unless noted

Measured: growth

O=c1c(-c2nc3ccccc3[nH]2)cc2ccccc2n1Cc1cn(Cc2ccccc2Cl)nn1
inactive: SNB-19 CNS 54.8% | U251 CNS 37.9% | PC-3 prostate 36.6% | UACC-62 melanoma 22.1% | LOX IMVI melanoma 12.8% | SK-MEL-2 melanoma 94.1%
active: HT29 colon 0.454% | SNB-75 CNS -41.2% | SK-MEL-5 melanoma 0.0348% | SK-MEL-28 melanoma 1.94%

CCN1CCN(c2cc(C)c3cc(NC(=O)c4ccc(OC)c(OC)c4)ccc3n2)CC1
inactive: HT29 colon 13% | SNB-75 CNS 66.9% | SNB-19 CNS 58.1% | U251 CNS 45.6% | PC-3 prostate 49.2% | SK-MEL-5 melanoma 19.4% | UACC-62 melanoma 27.3% | LOX IMVI melanoma 33.4% | SK-MEL-28 melanoma 51.9% | SK-MEL-2 melanoma 50.7%

COc1cc(-c2c3c(c(Br)n2Cc2ccccc2)-c2nc(N)sc2CC3)cc(OC)c1OC
inactive: HT29 colon 105% | SNB-75 CNS 73.7% | SNB-19 CNS 88.2% | U251 CNS 85.3% | PC-3 prostate 78.6% | SK-MEL-5 melanoma 87.1% | UACC-62 melanoma 68.3% | LOX IMVI melanoma 87.5% | SK-MEL-28 melanoma 87.3% | SK-MEL-2 melanoma 101%

O=C(Nc1nc2c(s1)CCc1c-2c(Br)n(Cc2ccccc2)c1Br)c1ccccc1
active: SNB-75 CNS -10.7%
inactive: HT29 colon 51.6% | SNB-19 CNS 65.7% | U251 CNS 57.3% | PC-3 prostate 67.3% | SK-MEL-5 melanoma 41% | UACC-62 melanoma 62.4% | LOX IMVI melanoma 68.5% | SK-MEL-28 melanoma 66% | SK-MEL-2 melanoma 89.4%

COc1cc(NC(=O)CCSc2nc3ccccc3c(=O)n2Cc2ccccc2)cc(OC)c1OC
inactive: HT29 colon 97.1% | SNB-75 CNS 55.7% | SNB-19 CNS 84.9% | U251 CNS 91.6% | PC-3 prostate 66.9% | SK-MEL-5 melanoma 87.4% | UACC-62 melanoma 64.8% | LOX IMVI melanoma 82% | SK-MEL-28 melanoma 102% | SK-MEL-2 melanoma 84.4%

CCOC(=O)C1=CN(C)C=C(C(=O)OCC)C1c1cc(Br)c(OCC)c(OC)c1
inactive: SNB-75 CNS 43.5% | SNB-19 CNS 64.8% | U251 CNS 34.8% | PC-3 prostate 45.2% | SK-MEL-5 melanoma 36.1% | LOX IMVI melanoma 18.3% | SK-MEL-28 melanoma 18.8% | SK-MEL-2 melanoma 72.3%
active: HT29 colon 7.46% | UACC-62 melanoma -48%

Cn1c2c(c(=O)[nH]c1=O)NC1=C(C(=O)c3ccccc31)C1(C=C(O)c3ccccc31)N2 (stereo not given)
inactive: HT29 colon 113% | SNB-75 CNS 92.1% | SNB-19 CNS 114% | U251 CNS 103% | PC-3 prostate 94.1% | SK-MEL-5 melanoma 111% | UACC-62 melanoma 116% | LOX IMVI melanoma 94.1% | SK-MEL-28 melanoma 148% | SK-MEL-2 melanoma 107%

CCOC(=O)c1cc2c(n1Cc1ccccc1)-c1oncc1CCC2
inactive: HT29 colon 37.7% | SNB-75 CNS 75.6% | SNB-19 CNS 88.1% | U251 CNS 85.8% | PC-3 prostate 80.6% | SK-MEL-5 melanoma 66.6% | UACC-62 melanoma 51.8% | LOX IMVI melanoma 79.4% | SK-MEL-28 melanoma 67% | SK-MEL-2 melanoma 83.5%

COc1cc2nc(NC3CCC3)nc(NC3CCN(C(C)C)CC3)c2cc1OC
inactive: HT29 colon 14.5% | SNB-75 CNS 46.8% | SNB-19 CNS 91% | U251 CNS 21.5% | PC-3 prostate 58.9% | SK-MEL-5 melanoma 14.5% | UACC-62 melanoma 83.5% | LOX IMVI melanoma 42.9% | SK-MEL-28 melanoma 38.1% | SK-MEL-2 melanoma 91.5%

CCOC(=O)c1cc2c(n1Cc1cccc(OC)c1)-c1oncc1CCC2
active: SNB-75 CNS 7.49% | SK-MEL-5 melanoma 1.56%
inactive: HT29 colon 10% | SNB-19 CNS 39.4% | U251 CNS 27.3% | PC-3 prostate 38.8% | UACC-62 melanoma 31% | LOX IMVI melanoma 33.7% | SK-MEL-28 melanoma 47.8% | SK-MEL-2 melanoma 36.9%

Nc1ccn(C2O[C@H](CO)[C@@H](O)[C@H]2O)c(=O)n1 (stereo not given in full)
inactive: HT29 colon 106% | SNB-75 CNS 76.9% | SNB-19 CNS 101% | U251 CNS 48.9% | PC-3 prostate 85.6% | SK-MEL-5 melanoma 89.9% | UACC-62 melanoma 95.9% | LOX IMVI melanoma 75.5% | SK-MEL-28 melanoma 76.4% | SK-MEL-2 melanoma 110%
